{"source": "PubChem BioAssay (Tox21)", "note": "Values joined by “and” are separate entries in the source; they are usually repeats but may differ in a detail not shown here. Identical values can stand only once. Results filed as inconclusive are left out. Where a call stands in place of a potency, no number is given. More than one record can exist for a structure, and the calls need not agree. Active and inactive are the calls of the source. Calls follow the shape of the full dose curve. Potency is read from the fitted curve at half-maximal effect."}
{"assay": "Nuclear factor erythroid 2-related factor 2/antioxidant responsive element (Nrf2/ARE) small molecule agonists: luciferase reporter gene qHTS assay in human keratinocytes (AID 1919969); also: nearly all actives have a fitted effect of over 35% in size", "details": "KeratinoSens HaCaT ARE-luciferase, luminescence, 24 h; series mostly up to 92.4 µM", "excerpt": "National Center for Advancing Translational Sciences [NCATS]\nDivision of Preclinical Innovation [DPI]\nU.S. Environmental Protection Agency [EPA]\nNational Institutes of Environmental Health Sciences [NIEHS]\nNational Toxicology Program [NTP]\nU.S. Food and Drug Administration [FDA]\nOxidative stress has been implicated in the pathogenesis of a variety of diseases ranging from cancer to neurodegeneration. The antioxidant response element (ARE) signaling pathway plays an important role in the amelioration of oxidative stress. The KeratinoSens (Givaudan, Switzerland) is an in vitro test method which quantifies luciferase induction as a measure of activation of Keap1-Nrf2-antioxidationt/electrophile response element (ARE) dependant pathway in HaCaT human keratinocytes stably transfected with a selectable plasmid. The KeratinoSens assay is a cell-based assay with a reporter cell line to detect potential skin sensitizers by their ability to induce the Nrf2/ARE-response. The activation of the report gene under culture conditions can be detected by ONE-Glo Luciferase Assay System (Promega, Madison, WI). This cell line has been used to screen the Tox21 10K compound library to identify agonists that induce oxidative stress. The cytotoxicity of the Tox21 compound library against the KS-ARE cell line was tested in parallel by measuring the cell viability using CellTiter- Fluor assay system (Promega, Madison, WI) in the same wells.\nHaCaT derived cell line KeratinoSens were dispensed at 1,500 cells/5uL/well in 1536-well white wall/solid bottom plates using a Multidrop Combi (ThermoFisher Scientific, Waltham, MA) dispenser. After the assay plates were incubated at 37 C/5% CO2 for 5 h, 23 nL of compounds dissolved in DMSO, positive controls or DMSO only was transferred to the assay plate by a pintool workstation (Kalypsys, San Diego, CA). The plates were incubated at 37 C/5% CO2 for 23 h, followed by addition of 1uL/well of CellTiter-Fluor reagent into the assay plates using a Flying Reagent Dispenser (Aurora Discovery, San Diego, CA) for cell viability readout that measures cytotoxicity. After 1 h incubation at 37 C/5% CO2 the fluorescence intensity was measured using a ViewLux (PerkinElmer, Shelton, CT) plate reader. Then 4uL/well of One-Glo were added using a Flying Reagent Dispenser. After the plates were incubated at room temperature for 30 min, the luminescence intensity in the assay plates was measured using ViewLux plate reader."}
{"compound": "N#Cc1cc([N+](=O)[O-])ccc1N", "Potency": "inactive"}
{"compound": "CC1CCC(=O)O1", "note": "(stereo not given)", "Potency": "inactive"}
{"compound": "CC[N+]1(CC)CCC(OC(=O)C(O)(c2ccccc2)c2ccccc2)C1", "note": "(stereo not given)", "Potency": "inactive"}
{"compound": "CCC(Cl)[N+](=O)[O-]", "note": "(stereo not given)", "Potency": "inactive"}
{"compound": "C[N+](C)(C)CC(=O)O", "Potency": "inactive"}
{"compound": "CCC1(c2ccc(N)cc2)CCC(=O)NC1=O", "note": "(stereo not given)", "Potency": "inactive"}
{"compound": "CCCCCCCCOC(=O)c1ccc(C(=O)OCCCCCCCC)c(C(=O)OCCCCCCCC)c1", "Potency": "inactive"}
{"compound": "CC(=O)/C=C/c1ccccc1", "Potency": "60 µM (active) and inactive"}
{"compound": "[CH3][Sn]([CH3])([Cl])[Cl]", "Potency": "55.4 µM (active) and inactive"}
{"compound": "BrC(Br)Br", "Potency": "inactive"}
{"compound": "Clc1ccccc1Cl", "Potency": "inactive"}
{"compound": "CNC(=O)O/N=C/C(C)(C)SC", "Potency": "inactive"}
{"compound": "NNC(N)=S", "Potency": "21.7 µM (active)"}
{"compound": "O=C(O)C1C2CCC(O2)C1C(=O)O", "note": "(stereo not given)", "Potency": "inactive"}
{"compound": "OCc1ccco1", "Potency": "inactive"}
{"compound": "CCOP(=S)(OCC)O/N=C(\\C#N)c1ccccc1", "Potency": "inactive"}
{"compound": "COP(=O)(NC(C)=O)SC", "note": "(stereo not given)", "Potency": "inactive"}
{"compound": "NC(=S)Nc1ccccc1", "Potency": "55.4 µM (active) and inactive"}
{"compound": "COP(=O)(OC)OC=C(Cl)Cl", "Potency": "55 µM (active) and inactive"}
{"compound": "COC(=O)[C@@H](N)CCCN/C(N)=N/[N+](=O)[O-]", "Potency": "inactive"}
{"compound": "C[N+](C)(C)CC(=O)[O-]", "Potency": "inactive"}
{"compound": "CCCCCCCCCCn1cc[n+](C)c1", "Potency": "inactive"}
{"compound": "Oc1ccc(-c2ccccc2)cc1", "Potency": "61.1 µM (active)"}
{"compound": "COP(=S)(OC)Oc1ccc(SC)c(C)c1", "Potency": "inactive and 24.3 µM (active)"}
{"compound": "Nc1ccc(Cl)cc1", "Potency": "inactive"}
{"compound": "C(CCOCC1CO1)COCC1CO1", "note": "(stereo not given)", "Potency": "30.2 µM (active)"}
{"compound": "O=C(CCl)CCl", "Potency": "28.3 µM (active) and 27.3 µM (active)"}
{"compound": "CC(=O)CCC(C)=O", "Potency": "inactive"}
{"compound": "c1ccc(-c2cccc(-c3ccccc3)c2)cc1", "Potency": "21.9 µM (active) and 27.3 µM (active)"}
{"compound": "Cc1cccc(N)c1C", "Potency": "inactive"}
{"compound": "CC(C)(C)OOC(C)(C)C", "Potency": "inactive"}
{"compound": "C[C@]12CCC(=O)C=C1CC[C@@H]1[C@@H]2CC[C@]2(C)C(=O)CC[C@@H]12", "Potency": "inactive"}
{"compound": "OCCOCCO", "Potency": "inactive"}
{"compound": "OCC(Cl)CCl", "note": "(stereo not given)", "Potency": "inactive"}
{"compound": "Oc1ccc(Cl)cc1Cc1ccccc1", "Potency": "22 µM (active) and inactive"}
{"compound": "CCOP(=O)(CN(CCO)CCO)OCC", "Potency": "inactive"}
{"compound": "COc1cc(N)c(Cl)cc1C(=O)NC1CN2CCC1CC2", "note": "(stereo not given)", "Potency": "inactive"}
{"compound": "COc1nc(C)nc(NC(=O)NS(=O)(=O)c2ccccc2Cl)n1", "Potency": "inactive"}
{"compound": "CC(=NC#N)N(C)Cc1ccc(Cl)nc1", "Potency": "inactive"}
{"compound": "CC(C)(C)OOC(=O)c1ccccc1", "Potency": "inactive"}
